Measurements as given in the supplement of paper PMC9135407.
“And” between values parts separate entries of the source, which are not always exact repeats. Equal entries are not always repeated. Structures can show the parent of a compound that is named as a salt. About 620 (11%) of roughly 5,800 compounds showed activity. Many of the other results were omitted from the sample, so actives are more common in it than they were. A number with no mark means an inactive call.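 Rule for the calls: active = score above a cut-off or among the top three wells of a plate; in these data no inactive exceeds 0.85.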

System: primary human hepatic stellate cells (donor 1)
Experiment: scaled lipid accumulation score (0 = DMSO-like, 1 = nortriptyline-like); higher = stronger HSC inactivation (lipid re-accumulation), active = hit call of the paper
Settings: 48 h
[1] = library stock concentration: 3.33 mM
[2] = library stock concentration: 10 mM
[3] = library stock concentration: 1 mM

## Cc1cc(C(N)=O)ccc1-n1c(CCC(=O)O)ccc1-c1ccc(-n2ccnc2)cc1
[1]
  scaled lipid accumulation score: ≤ -0.009
[2]
  scaled lipid accumulation score: ≤ 0

## O=C(O)c1ccc2c(c1)CCCC2 [5,6,7,8-tetrahydro-2-Naphthoic Acid]
[3]
  scaled lipid accumulation score: ≤ 0

## CS(=O)(=O)c1ccc(Cn2c3c(c4cc(F)cc(F)c42)CCCC3CC(=O)O)cc1 (configuration not stated)
[2]
  scaled lipid accumulation score: ≤ -0.006

## O=C(O)c1ccc2c(c1)nc(Nc1cccc(Cl)c1)c1ccncc12
Library stock concentration: 400 uM
  scaled lipid accumulation score: ≤ -0.005
Library stock concentration: 2 mM
  scaled lipid accumulation score: ≤ -0.005
[2]
  scaled lipid accumulation score: ≤ -0.005

## O=C(O)c1ccc2c(c1)nc(Nc1cccc(Cl)c1)c1ccncc12 [CX-4945 (Silmitasertib)]
[1]
  scaled lipid accumulation score: ≤ 0
[2]
  scaled lipid accumulation score: ≤ 0

## OC[C@H]1O[C@H]([S-])[C@H](O)[C@@H](O)[C@@H]1O.[Au+] [Aurothioglucose]
Library stock concentration: 5.1 mM
  scaled lipid accumulation score: 0.336
[2]
  scaled lipid accumulation score: 0.397

## Oc1cc(O)c2c(c1)O[C@H](c1ccc(O)c(O)c1)[C@@H](O)C2 (racemic) [Catechin-(+,-) hydrate]
  scaled lipid accumulation score: ≤ 0

## CCCCCCCCCCCCCCCCOCC(CO)OC (configuration not stated) [1-Hexadecyl-2-O-methyl-glycerol]
[3]
  scaled lipid accumulation score: 0.003

## CCCCC(C)(C)[C@H](O)C=C[C@H]1[C@H](O)CC(=O)[C@@H]1CCCCCCC(=O)O [16,16-dimethyl Prostaglandin E1]
[3]
  scaled lipid accumulation score: ≤ 0

## CCC(O)/C=C/C=O (configuration not stated) [4-hydroxy Hexenal]
[3]
  scaled lipid accumulation score: ≤ 0

## CCCCC[C@H](O)/C=C/[C@H]1[C@H](O)CC(=O)[C@@H]1CCCCCCC(=O)NCCO [Prostaglandin E1 Ethanolamide]
[3]
  scaled lipid accumulation score: ≤ 0

## O=c1cc(-c2ccc(O)cc2)oc2cc(O[C@@H]3O[C@H](CO)[C@@H](O)[C@H](O)[C@H]3O)cc(O)c12 [Cosmosiin]
[2]
  scaled lipid accumulation score: 0.333

## CC(C)=CCC/C(C)=C\CO [Nerol]
[2]
  scaled lipid accumulation score: ≤ 0

## CC(C)=CCC/C(C)=C/CC/C(C)=C/CC[C@]1(C)CCc2cc(O)c(C)c(C)c2O1 [.gamma.-Tocotrienol]
[3]
  scaled lipid accumulation score: ≤ 0

## NC12CC3CC(CC(C3)C1)C2 [Amantadine HCl]
[1]
  scaled lipid accumulation score: ≤ 0
[2]
  scaled lipid accumulation score: 0.042

## CC12CC3CC(C)(C1)CC(N)(C3)C2.Cl [Memantine hydrochloride]
[2]
  scaled lipid accumulation score: 1.05 (active)

## NC12CC3CC(CC(C3)C1)C2 [Amantadine hydrochloride]
[2]
  scaled lipid accumulation score: 0.29 and 0.659
Library stock concentration: 10.7 mM
  scaled lipid accumulation score: 0.031

## CC12CC3CC(C)(C1)CC(N)(C3)C2 [Memantine Hydrochloride]
  scaled lipid accumulation score: 0.399

## CC12CC3CC(C)(C1)CC(N)(C3)C2
[2]
  scaled lipid accumulation score: 0.869 (active)

## CC12CC3CC(C)(C1)CC(N)(C3)C2 [Memantine hydrochloride]
Library stock concentration: 9.3 mM
  scaled lipid accumulation score: 0.689
[2]
  scaled lipid accumulation score: 0.344 and 0.653 and 0.597

## NC12CC3CC(CC(C3)C1)C2 [Adamantamine fumarate]
  scaled lipid accumulation score: 0.029

## CC12CC3CC(C)(C1)CC(N)(C3)C2 [Memantine HCl]
[1]
  scaled lipid accumulation score: 0.012
[2]
  scaled lipid accumulation score: 0.415

## NC12CC3CC(CC(C3)C1)C2 [Symmetrel]
[2]
  scaled lipid accumulation score: 0.158
